Data: PubChem BioAssay AID492956 (The Scripps Research Institute Molecular Screening Center, 2010)
About 3,300 (0.97%) of roughly 340,000 compounds were called active. For the sample, actives were picked, then their nearest neighbours and some compounds at random. Values without a mark were called inactive.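 The calls were made as follows: active = inhibition above the mean over all tested compounds plus 3 SD (cut at about 30% in these data); inactive = the rest.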 Non-standard residues stand in square brackets, D forms with d. Residues, ends and D or L forms follow the SMILES beside them. ξ: configuration not given here. *: point of attachment. Cbz = O=C(OCc1ccccc1)*; ξL = CC(C)CC(N)C(=O)O; ξP = O=C(O)C1CCCN1

The compounds below were run against Platelet-activating factor acetylhydrolase 2, cytoplasmic (Homo sapiens) (UniProt Q99487) (assay: inhibition of cytoplasmic PAF acetylhydrolase 2 – biochemical, fluorescence polarization, human, primary screen (AID 492956;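 also: inhibitors block probe labeling of enzyme so polarization drops; 0% = enzyme with DMSO and 100% = wells lacking PAFAH2 protein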)). Conditions: recombinant PAFAH2, FP-rhodamine activity probe, at 3.39 µM, active compounds read high.

| Structure (SMILES) | inhibition |
| --- | --- |
| CCN(CC)c1ccc(C(=O)OCC(=O)c2ccco2)cc1 | 35.1% (active) |
| O=c1cccc(-c2ccc(Br)cc2)o1 | 1.7% |
| CC(Nc1ccc([N+](=O)[O-])cc1[N+](=O)[O-])c1ccccc1 (stereo not given) | 4.73% |
| CCc1cccc(C)c1NC(=O)COC(=O)Cc1ccsc1 | 7.53% |
| COCCNC(=O)/C(C#N)=C/c1cccc(OCc2ccccc2)c1 | 30.2% (active) |
| COCc1c(C(=O)OCc2c(C)noc2C)oc2ccccc12 | -5.34% |
| CCCCCn1c(=O)[nH]c2cc(C(=O)NCCCN3CCCCC3C)ccc2c1=O (stereo not given) | -5.12% |
| O=[N+]([O-])c1ccc(Oc2ccc(F)cc2Br)c2ccncc12 | -2.87% |
| Cc1ccc(-n2ncc3c2CC(C)(C)CC3NC(=O)Cc2c(C)noc2C)cc1 (stereo not given) | -3.4% |
| COc1ccc(C(=O)ON=C2c3ccccc3-c3ccccc32)cc1OC | 72.8% (active) |
| O=C(CCC(=O)c1cccs1)NC1CCCCCC1 | 8.2% |
| COc1ccc(OC)c(/C=N/NC(=O)c2ccc[n+](CC(=O)c3ccccc3)c2)c1 | -2.42% |
| CCCCCC(=O)N1CCN(S(=O)(=O)c2ccc3c(c2)OCCCO3)CC1 | 6.58% |
| COc1cc(OC)cc(C(=O)NC(=S)N2CCN(c3ccc(C(F)(F)F)cc3[N+](=O)[O-])CC2)c1 | 7.31% |
| COc1cc(C(=O)OCC(=O)NC23CC4CC(CC(C4)C2)C3)cc(OC)c1OC | 77.8% (active) |
| O=C(COC(=O)c1ncc(Cl)c(Cl)c1Cl)NCc1cccs1 | -5.72% |
| FC(F)(F)c1nc(-c2ccccc2)ncc1-c1nnnn1-c1ccccc1 | 10.3% |
| O=C(O)c1ccccc1N=N/C(=N/Nc1cc(S(=O)(=O)O)ccc1O)c1ccccc1 | 50.6% (active) |
| COc1cnn(-c2ccc([N+](=O)[O-])cc2)c(=O)c1Cl | 5.97% |
| Cc1ccc(C)c(S(=O)(=O)Nc2cc(C)on2)c1 | 0.2% |
| COC(=O)c1onc(-c2c(OC)cc(OC)cc2OC)c1C(=O)OC | -0.23% |
| COc1cccc(N(C(=O)c2snc(C(N)=O)c2N)C(C(=O)NCC2CCCO2)c2c[nH]c3ccccc23)c1 (stereo not given) | -0.32% |
| O=C(COC(=O)c1cc2c(s1)CCCC2)NCc1ccccc1Cl | 67% (active) |

| Structure (SMILES) | inhibition |
| --- | --- |
| CCC(C)c1ccc(NC(=O)COC(=O)C2CCCC2)cc1 (stereo not given) | 46.3% (active) |
| Cc1ccc(NC(=O)COC(=O)CNC(=O)c2ccc(Cl)cc2Cl)cc1S(=O)(=O)N1CCOCC1 | -3.69% |
| C/C(=N\NC(=O)c1ccc(C)cc1)C1C(=O)c2ccccc2C1=O | 14.8% |
| CC(=O)Nc1ccc(NC(=O)COC(=O)C2CCC(C(C)(C)C)CC2)cc1 (stereo not given) | 2.02% |
| C=CCn1c(=S)[nH]c2scc(-c3ccco3)c2c1=O | 38.7% (active) |
| O=C(OCc1ccccc1F)c1ccc2c(c1)OCCO2 | 14.7% |
| O=C(CC1Sc2ccccc2NC1=O)NNc1ccc(Cl)c(Cl)c1 (stereo not given) | 6.55% |
| COc1cc(C(=O)NN(CCC#N)C2=NS(=O)(=O)c3ccccc32)cc(OC)c1OC | 4.52% |
| O=C(COC(=O)/C=C/c1cccc(Cl)c1)NCc1cccs1 | 37% (active) |
| O=C(Nc1ccc(C2CC2(Cl)Cl)cc1)c1cccc([N+](=O)[O-])c1 (stereo not given) | -4.09% |
| Cc1c2cnn(CC(=O)NCCCN3CC(C)CC(C)C3)c(=O)c2c(C)n1Cc1ccc(Cl)cc1 (stereo not given) | 5.22% |
| CC(C)CC(NC(=O)C1CCCN1C(=O)[C@@H](C)NC(=O)OCc1ccccc1)C(=O)NCC(N)=O (stereo not given in full) (Cbz-[dA][ξP][ξL]G-NH2) | 3.95% |
| C=CCNC(=O)c1sc(SC)cc1-c1ccc(Cl)cc1 | 2.46% |
| CN(C)C(CNC(=O)CCCOc1ccccc1)c1ccco1 (stereo not given) | 1.39% |
| C=CCOc1ccc(C(=O)Nc2ccccc2C(=O)N2CCCC2)cc1 | 7.79% |
| CCOC(=O)C1CCCN(C(=O)c2ccc(C)c(S(=O)(=O)N3CCCCC3)c2)C1 (stereo not given) | 3.86% |
| Cc1ccc(Cc2nnc(SCC(=O)Nc3ccccc3C)[nH]c2=O)cc1 | 6.57% |
| CC(OC(=O)c1c(F)cccc1F)C(=O)NCCC1=CCCCC1 (stereo not given) | 8.3% |
| CC(NC(=O)COC(=O)c1ccc(Cl)cc1O)c1ccc(F)cc1 (stereo not given) | 11% |
| COc1ccc(NC(=O)CC(NC(C)c2ccccc2)C(=O)O)cc1 (stereo not given) | 35.8% (active) |
| O=C(Oc1cccc(C(=S)N2CCOCC2)c1)c1cccc(Cl)c1 | 5.91% |
| CN=C(Nc1cccc(S(=O)(=O)N2CCOCC2)c1)c1ccccc1 | 0.65% |
| O=C(CN1CCCCCC1)Nc1ccc(Br)cc1Br | 2.02% |

| Structure (SMILES) | inhibition |
| --- | --- |
| CC(C)[C@H](NC(=O)N1CCn2c1nc1ccccc12)C(=O)NCc1ccc2c(c1)OCO2 | -3.27% |
| COc1ccccc1-n1ccnc(SCC(=O)NC2CCCCC2)c1=O | -2.23% |
| C=CCN(C(=O)c1cc(C)cc(C)c1)C1(C(=O)Nc2ccccc2)CCN(C(C)C)CC1 | -2.17% |
| COC(CCN(C)C)(c1ccccc1)c1ccccc1 | 3.5% |
| CCOc1ccc(NC(=O)C2CCN(C(=O)N3CCOc4ccccc43)CC2)cc1 | -3.71% |
| CC(=O)Nc1cccc(C(=O)OCC(=O)c2ccc3c(c2)OCO3)c1 | -2.44% |
| CSc1nc(-c2ccco2)nn1C(=O)c1ccccc1Cl | 0.54% |
| COc1ccccc1CSc1ncc(-c2ccc([N+](=O)[O-])cc2)[nH]1 | 12% |
| Clc1ccc(C2[C@H]3CN(CC4CCCCC4)[C@H](c4ccccc4)C34CC2(c2cccnc2)C4)cn1 (stereo not given in full) | -11.3% |
| CNC(=O)C1CC(=O)N(Cc2ccc3c(c2)OCO3)C(=Nc2ccc(F)cc2)S1 (stereo not given) | 0.97% |
| COc1cccc(C2=CC(=O)C[C@H](c3ccc(F)cc3)C2)c1OC | -13.9% |
| O=C(Cn1nnc2ccccc2c1=O)NCc1ccc(Cl)cc1 | 4.44% |
| Cc1cc(C)cc(NC(=O)c2cccc(NC(=O)C3C4CC5OC(=O)C3C5C4)c2)c1 (stereo not given) | 6.12% |
| COc1cc2c(cc1NC(=O)COC(=O)/C=C/c1ccccc1)oc1ccccc12 | 1.23% |
| C=C1c2c(Cl)ccc(O)c2C(O)=C2C(=O)[C@]3(O)C(O)=C(C(N)=O)C(=O)[C@@H](N(C)C)[C@@H]3[C@@H](O)C12 (stereo not given in full) | 42% (active) |
| O=C(O)c1ccc(NN=CC2=C(N3CCOCC3)/C(=C/c3ccccc3)CC2)cc1 | 1.44% |
| CC(NC(=O)COC(=O)c1cc(=O)[nH]c2ccccc12)c1ccccc1 (stereo not given) | 1.93% |
| Cc1cn(C2CC(O)C(CO)O2)c(=O)n(CCCc2ccccc2)c1=O (stereo not given) | -0.23% |
| CS(=O)(=O)c1ccc(C(=O)OCC(=O)NNC(=O)COc2ccc(Cl)cc2)cc1 | 1.43% |
| CCn1cc(CN2CCN(CC(C)(C)C)C(CCO)C2)c2ccccc21 (stereo not given) | 1.37% |
| Cc1ccccc1Nc1nc(N)nc(CSc2ccccc2)n1 | 3.88% |
| CC(C)(C)c1csc(NC2=NS(=O)(=O)c3ccccc32)n1 | 36.9% (active) |
| Cc1cnc(NC(=O)c2ccccn2)s1 | 13.5% |

| Structure (SMILES) | inhibition |
| --- | --- |
| CCOC(=O)C1CCCN(Cc2nc(N)nc(Nc3ccc(C)cc3)n2)C1 (stereo not given) | 3.45% |
| CC(=O)Nc1ccc(NS(=O)(=O)c2cc(C)sc2C)cc1 | 5.36% |
| COc1ccc(CNC(=O)COC(=O)c2sccc2C)cc1OC | 5.02% |
| CCC(C)c1ccc(NC(=S)N2CCCC2)cc1 (stereo not given) | -2.78% |
| CCC(C)C(NC(=O)C1CCC(=O)N1C(=O)OCc1ccccc1)C(=O)NC(C(=O)N1CCCC1C(N)=O)C(C)CC (stereo not given) | 45% (active) |
| C/C(=N\NC(=O)CNc1cccc2ccccc12)c1ccc(Br)s1 | 9.68% |
| C/C(=N/Nc1nc(-c2ccccc2)c(CC(=O)O)s1)c1ccccc1 | 0.51% |
| CCn1c(SCC(=O)N/N=C/c2ccncc2)nc2ccccc21 | 14.4% |
| Cc1ccc2[nH]c(=O)c(CN(C)S(=O)(=O)c3cccc4nonc34)cc2c1 | -8.49% |
| Cc1ccc2nc(COc3ccc(N(C)S(=O)(=O)c4ccccc4)cc3)cc(=O)n2c1 | 8.78% |
| CN(Cc1ccccc1)C(=O)C(=O)c1cn(CC(=O)N2CCCC2)c2ccccc12 | 5.94% |
| O=C(/C=C/c1ccccc1[N+](=O)[O-])OCC(=O)N1CCCC1 | 7.52% |
| CCOC(=O)C(=CNNc1ccsc1C(=O)OC)C(=O)OCC | -1.37% |
| Cc1nnc(NC(=O)CSc2nccn2-c2cccc(C)c2C)s1 | 6.92% |
| Cc1cc(NC(=O)COC(=O)/C=C/c2ccc(C)o2)no1 | 33.3% (active) |
| COc1ccc(C(=O)Nc2cccc(/C=C(/CCC(=O)O)c3nc4ccccc4s3)c2)cc1 | -4.68% |
| C=CCNc1nnc(SCC(=O)N2CCCCC2)c2ccccc12 | -3.63% |
| CCC(=O)Nc1ccc(C(=O)NNC(=O)c2ccc(Cl)cc2)cc1 | -2.08% |
| CCOC(=O)C1C(=O)C=C(c2ccc(OC)cc2)CC1c1ccco1 (stereo not given) | 6.12% |
| O=C(NCCNc1ccc([N+](=O)[O-])cc1)c1cccc2c(Br)cccc12 | 2.72% |
| O=C(COC(=O)c1ccccc1C(=O)c1ccccc1)c1ccco1 | 43% (active) |
